Measurements published in PubChem BioAssay (Tox21).
Inconclusive results are not listed. The source made the active and inactive calls. Unless noted, calls follow the shape of the dose curve; as a rule, active = well fitted curve in the direction sought with a large enough effect in the repeat runs; inconclusive = weak or mixed curves; inactive = no such curve, though single readings can be large; an effect the other way counts as inactive or inconclusive.

Key:
[1] = qHTS assay to identify small molecule agonists of the RXR signaling pathway - cell viability counter screen (AID 1159529);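 also: HEK 293T cells carrying an RXR-alpha UAS beta-lactamase reporter; series mostly up to about 77 µM; nearly all actives have a fitted effect of over 50% in size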
Outline: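 Steps: seed RXR-alpha-UAS-bla HEK 293T cells in assay medium containing 2% charcoal-stripped FBS; incubate 5 hr; add compounds in DMSO; incubate 16 hr at 37 C; after the bla read, add CellTiter-Glo and read luminescence at 30 min.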

[2] = qHTS assay to identify small molecule antagonists of the retinoid acid receptor (RAR) signaling pathway - cell viability counter screen (AID 1159551); also: nearly all actives have a fitted effect of over 35% in size
Outline: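 Cells (C3RL4) are plated, incubated overnight, dosed with compound in DMSO, then given retinol at 1 uM final. After 6 h at 37 C, CellTiter-Glo is added and luminescence read following 30 min at room temperature.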

[3] = qHTS assay to identify small molecule antagonists of the retinoic acid receptor (RAR) signaling pathway (AID 1159552; also: nearly all actives have a fitted effect of over 50% in size)
Outline: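 Retinol at 1 uM final stimulated RARE-luciferase expression in C3RL4 cells exposed to test compounds for 6 hr at 37 C. Reduced luminescence, read 30 min after detection reagent, indicated pathway antagonism.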

[4] = qHTS assay to identify small molecule agonists of the retinoic acid receptor (RAR) signaling pathway (AID 1159553)
Outline: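 Seed C3RL4 reporter cells at 1,000 per well and incubate overnight at 37 C. Add compounds in DMSO, incubate 6 hr. Add luciferase reagent, wait 30 min at room temperature, read luminescence.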

[5] = qHTS assay to identify small molecule antagonists of the estrogen related receptor (ERR) signaling pathway from Tox21 library - cell viability counter screen (AID 1224834); also: nearly all actives have a fitted effect of over 30% in size
Outline: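 ERR cells, 2,000/well; 6 h settle at 37 C/5% CO2; pin-tool compound transfer in DMSO; 17.5 h at 37 C; CellTiter-Fluor, 30 min; fluorescence intensity.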

[6] = target: Luciferin 4-monooxygenase (Photinus pyralis) (UniProt P08659); assay: qHTS assay to identify small molecule inhibitors of firefly luciferase (AID 1224835); also: series mostly up to about 120 µM; nearly all actives have a fitted effect of over 25% in size
Outline: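 Biochemical qHTS: compounds run as interplate titrations against purified firefly enzyme, with D-luciferin and ATP each at its KM concentration. Light output recorded by CCD imaging.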

[7] = qHTS assay to identify small molecule agonists of the constitutive androstane receptor (CAR) signaling pathway - cell viability counter screen (AID 1224836); also: series mostly up to about 92 µM; nearly all actives have a fitted effect of over 45% in size
Outline: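 Cells were seeded and incubated 4 hrs. Compounds were added across 15 concentrations together with PK11195 at 0.75 uM final. Plates were incubated 23 hrs at 37 C. CellTiter-Fluor was added and fluorescence measured.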

[8] = qHTS assay to identify small molecule antagonists of the constitutive androstane receptor (CAR) signaling pathway - cell viability counter screen (AID 1224837); also: series mostly up to about 92 µM; nearly all actives have a fitted effect of over 45% in size
Outline: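 Viability was measured with CellTiter-Fluor in a HepG2 line carrying stably transfected hCAR and a CYP2B6-2.2kb construct. Cells were exposed for 23 hr at 37 C to 15 compound concentrations with 50 nM CITCO as agonist.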

[9] = target: Nuclear receptor subfamily 1 group I member 3 (Homo sapiens) (UniProt Q14994); assay: qHTS assay to identify small molecule antagonists of the constitutive androstane receptor (CAR) signaling pathway (AID 1224838);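 also: HepG2 cells stably expressing hCAR with CYP2B6 luciferase reporter stimulated by CITCO; nearly all actives have a fitted effect of over 40% in size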
Outline: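 Antagonist mode used CITCO at a final 50 nM to activate CAR in human hepatoma HepG2 cells carrying stable hCAR and a 2.2 kb CYP2B6 promoter-luciferase construct. Compounds were tested at 15 concentrations over 24 h, with luminescence as the end point.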

[10] = target: Nuclear receptor subfamily 1 group I member 3 (Homo sapiens) (UniProt Q14994); assay: qHTS assay to identify small molecule agonists of the constitutive androstane receptor (CAR) signaling pathway (AID 1224839); also: series mostly up to about 92 µM; nearly all actives have a fitted effect of over 15% in size
Outline: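 Cells were plated and incubated 4 hrs, then dosed with compounds at 15 concentrations. PK11195 was added to 0.75 uM final. After 24 hrs at 37 C, luciferase luminescence was measured.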

[11] = qHTS assay to identify small molecule antagonists of the estrogen related receptor signaling pathway with the pleiotropic PPARgamma coactivator (PGC) from Tox21 10K library - cell viability counter screen (AID 1224840; active = well fitted cell-killing curve with a large enough effect in the repeat runs, not every such curve was filed as active; also: nearly all actives have a fitted effect of over 40% in size)
Outline: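 Multiplexed viability counter screen in the PGC/ERR cell line: cells treated with DMSO-dissolved compounds for 17.5 hours at 37 C, then viability measured as CellTiter-Fluor fluorescence.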

[12] = qHTS assay to identify small molecule antagonists of the estrogen related receptor signaling pathway with the pleiotropic PPARgamma coactivator (PGC) from Tox21 10K library (AID 1224841; call rule not given here; also: series mostly up to about 92 µM; actives are mostly falling curves and most rising ones were filed inactive; nearly all actives have a fitted effect of over 50% in size)
Outline: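 Steps: plate 2,000 PGC/ERR cells per well; incubate 6 h at 37 C with 5% CO2; transfer compounds from DMSO stocks by pin tool; incubate 18 h at 37 C; add One-Glo; measure luminescence 30 min later.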

[13] = qHTS assay to identify small molecule agonists of the estrogen related receptor signaling pathway with the pleiotropic PPARgamma coactivator (PGC) from Tox21 10K library (AID 1224842); also: nearly all actives have a fitted effect of over 15% in size
Outline: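 PGC/ERR reporter cell line, 2,000 cells per well, incubated 6 h at 37 C before 23 nL compound in DMSO was added. After 18 h at 37 C, One-Glo luminescence read following 30 min at room temperature.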

[14] = qHTS assay to identify small molecule antagonists of the estrogen related receptor (ERR) signaling pathway - cell viability counter screen (AID 1224818); also: series mostly up to about 46 µM
Outline: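 ERR cells, 2,000/well; 6 h settle at 37 C/5% CO2; compound pin transfer (DMSO); 17.5 h at 37 C; CellTiter-Fluor, 30 min, fluorescence read.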

[15] = qHTS assay to identify small molecule antagonists of the estrogen related receptor (ERR) signaling pathway (AID 1224819;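 also: luminescence from an ERR-driven luciferase reporter measured with One-Glo reagent; series mostly up to about 46 µM; nearly all actives have a fitted effect of over 50% in size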)
Outline: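 qHTS in ERR cells, 2,000/well, 1536 format. Cpd (DMSO) added after 6 h settle, 18 h 37 C. One-Glo luminescence, 30 min RT.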

[16] = qHTS assay to identify small molecule agonists of the estrogen related receptor (ERR) signaling pathway (AID 1224820)
Outline: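 An ERR cell line provided by NTP was seeded at 2,000 cells per well and allowed to settle for 6 h before compounds in DMSO were added. After 18 h at 37 C, luciferase activity was measured by One-Glo luminescence.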

[17] = system: estrogen-related receptor alpha (ERRalpha) with PGC-1alpha coactivator, human; assay: qHTS assay to identify small molecule antagonists of the estrogen related receptor signaling pathway with the pleiotropic PPARgamma coactivator (PGC) (AID 1224821; calls by dose curve)
Outline: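 A PGC/ERR cell line supplied by NTP is seeded, allowed 6 h at 37 C, and treated with test compounds in DMSO for 18 h. Signal is then measured as luciferase luminescence using One-Glo.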

[18] = qHTS assay to identify small molecule antagonists of the estrogen related receptor signaling pathway with the pleiotropic PPARgamma coactivator (PGC) cell viability counter screen (AID 1224822;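 also: series mostly up to about 46 µM; viability read after 17.5 h compound exposure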)
Outline: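 Multiplexed viability counter screen run in PGC/ERR cells treated with compounds for 17.5 h at 37 C; live-cell protease signal measured by CellTiter-Fluor fluorescence.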

[19] = qHTS assay to identify small molecule agonists of the estrogen related receptor signaling pathway with the pleiotropic PPARgamma coactivator (PGC) (AID 1224823)
Outline: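 Compounds dissolved in DMSO are added by pin tool to PGC/ERR cells that have settled for 6 h, and incubation continues 18 h at 37 C. Reporter output is measured as One-Glo luminescence.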

[20] = target: Thyrotropin receptor (Homo sapiens) (UniProt P16473); assay: qHTS assay to identify small molecule agonists of the thyroid stimulating hormone receptor (TSHR) signaling pathway (AID 1224843; calls by dose curve; also: nearly all actives have a fitted effect of over 45% in size)
Outline: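 Agonist-mode screen: TSHR HEK293 cells received test chemicals for half an hour at room temperature, then HTRF cAMP detection reagents for one hour prior to fluorescence measurement. Each chemical ran as a 15-concentration series, triplicated.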

Measured: Potency

Chain of Thyrotropin receptor (Homo sapiens) (P16473 whole entry, looked up): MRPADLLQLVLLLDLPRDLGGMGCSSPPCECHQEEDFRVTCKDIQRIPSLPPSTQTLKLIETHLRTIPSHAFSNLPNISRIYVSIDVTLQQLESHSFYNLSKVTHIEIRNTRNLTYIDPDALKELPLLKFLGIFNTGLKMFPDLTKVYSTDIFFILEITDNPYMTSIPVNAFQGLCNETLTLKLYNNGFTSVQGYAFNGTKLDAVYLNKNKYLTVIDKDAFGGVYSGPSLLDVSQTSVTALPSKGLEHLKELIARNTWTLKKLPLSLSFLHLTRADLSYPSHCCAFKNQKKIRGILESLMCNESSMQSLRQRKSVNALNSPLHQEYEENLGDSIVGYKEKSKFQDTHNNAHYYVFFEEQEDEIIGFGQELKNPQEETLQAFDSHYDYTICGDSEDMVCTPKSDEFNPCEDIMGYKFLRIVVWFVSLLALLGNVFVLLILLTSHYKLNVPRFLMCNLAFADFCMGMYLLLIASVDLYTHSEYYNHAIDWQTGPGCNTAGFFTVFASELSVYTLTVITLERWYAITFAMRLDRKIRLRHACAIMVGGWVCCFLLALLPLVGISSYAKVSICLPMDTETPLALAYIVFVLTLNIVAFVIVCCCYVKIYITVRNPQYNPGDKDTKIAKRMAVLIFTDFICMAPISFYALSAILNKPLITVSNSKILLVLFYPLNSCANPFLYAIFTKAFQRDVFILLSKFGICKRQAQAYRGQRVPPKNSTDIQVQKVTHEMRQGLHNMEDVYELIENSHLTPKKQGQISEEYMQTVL
Chain of Nuclear receptor subfamily 1 group I member 3 (Homo sapiens) (Q14994 whole entry, looked up): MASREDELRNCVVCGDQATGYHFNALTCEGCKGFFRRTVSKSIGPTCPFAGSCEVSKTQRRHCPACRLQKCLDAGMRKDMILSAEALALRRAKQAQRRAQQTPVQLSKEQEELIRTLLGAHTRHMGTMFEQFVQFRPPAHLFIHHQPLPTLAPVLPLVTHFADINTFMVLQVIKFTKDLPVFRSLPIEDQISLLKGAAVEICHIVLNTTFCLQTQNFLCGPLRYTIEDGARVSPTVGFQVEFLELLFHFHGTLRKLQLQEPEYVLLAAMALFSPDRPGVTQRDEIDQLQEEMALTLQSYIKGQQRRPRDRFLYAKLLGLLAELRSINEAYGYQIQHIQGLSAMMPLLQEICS
Chain of Luciferin 4-monooxygenase (Photinus pyralis) (P08659 whole entry, looked up): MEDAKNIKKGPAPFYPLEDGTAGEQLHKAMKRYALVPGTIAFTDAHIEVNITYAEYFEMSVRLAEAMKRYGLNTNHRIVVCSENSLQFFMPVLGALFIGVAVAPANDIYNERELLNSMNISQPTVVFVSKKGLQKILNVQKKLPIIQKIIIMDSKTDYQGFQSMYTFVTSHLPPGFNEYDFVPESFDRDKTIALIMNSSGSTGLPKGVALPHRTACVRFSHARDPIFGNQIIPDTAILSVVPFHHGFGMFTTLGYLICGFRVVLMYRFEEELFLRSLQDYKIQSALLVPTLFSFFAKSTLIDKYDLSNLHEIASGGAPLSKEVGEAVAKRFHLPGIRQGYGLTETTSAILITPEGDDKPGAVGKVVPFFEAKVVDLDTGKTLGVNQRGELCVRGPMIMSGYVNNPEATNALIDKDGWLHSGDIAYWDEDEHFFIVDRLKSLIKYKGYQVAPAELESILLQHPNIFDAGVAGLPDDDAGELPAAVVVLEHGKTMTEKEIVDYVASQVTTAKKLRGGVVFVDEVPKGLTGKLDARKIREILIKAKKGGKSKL

Cc1cc(=O)n(-c2ccccc2)n1C
inactive: [1] | [2] | [3] | [4] | [5] | [6] | [7] | [8] | [9] | [10] | [11] | [12] | [13]

O=C(C1CCCCC1)N1CC(=O)N2CCc3ccccc3C2C1 (stereo not drawn)
inactive: [1] | [2] | [3] | [4] | [14] | [15] | [16] | [17] | [18] | [19] | [7] | [8] | [10] | [11] | [12] | [13]

CCCCC(CC)COC(=O)/C=C/c1ccc(OC)cc1 (stereo not drawn)
inactive: [1] | [2] | [3] | [4] | [5] | [7] | [8] | [9] | [10] | [11] | [12] | [13] | [20]

O=NO
inactive: [1] | [2] | [3] | [4] | [5] | [7] | [8] | [9] | [10] | [11] | [20]

O=C(O)CCC(=O)O
inactive: [1] | [2] | [3] | [4] | [5] | [7] | [8] | [9] | [10] | [11] | [12] | [13] | [20]

CC(C)(Oc1ccc(C2CC2(Cl)Cl)cc1)C(=O)O (stereo not drawn)
inactive: [1] | [2] | [3] | [4] | [14] | [18] | [5] | [7] | [8] | [9] | [10] | [11] | [20]

Cc1ccc(S(=O)(=O)NC(=O)NN2CCCCCC2)cc1
inactive: [1] | [2] | [3] | [4] | [14] | [15] | [16] | [18] | [19] | [5] | [7] | [8] | [9] | [11] | [12] | [13] | [20]

CCC1(c2ccccc2)C(=O)NCNC1=O
inactive: [1] | [2] | [3] | [4] | [14] | [18] | [5] | [7] | [8] | [9] | [10] | [11] | [20]

CC(=O)Nc1nnc(S(N)(=O)=O)s1
inactive: [1] | [2] | [3] | [4] | [14] | [18] | [5] | [7] | [8] | [9] | [10] | [11] | [20]

NC(=O)c1ccccc1O
inactive: [1] | [2] | [3] | [4] | [5] | [6] | [7] | [8] | [11] | [20]

OCCc1ccccc1
inactive: [1] | [2] | [3] | [4] | [5] | [6] | [7] | [8] | [11] | [20]

CCCNC(=O)NS(=O)(=O)c1ccc(Cl)cc1
inactive: [1] | [2] | [3] | [4] | [14] | [18] | [5] | [7] | [8] | [11] | [20]

CCCCCCCCCCCCCCCC(=O)O
inactive: [1] | [2] | [3] | [4] | [5] | [7] | [8] | [9] | [10] | [11] | [20]

Nc1ccc(O)c(C(=O)O)c1
inactive: [1] | [2] | [3] | [4] | [5] | [7] | [8] | [9] | [10] | [11] | [12] | [13] | [20]

C[C@]12C=CC(=O)C=C1CC[C@@H]1[C@@H]2[C@@H](O)C[C@@]2(C)[C@H]1CC[C@]2(O)C(=O)CO
inactive: [1] | [2] | [3] | [4] | [5] | [7] | [8] | [9] | [10] | [11]

O=c1ccc2ccccc2o1
inactive: [1] | [2] | [3] | [4] | [5] | [7] | [8] | [9] | [10] | [11] | [20]
